Source: the OligoGym collection

Target: OLFML2A
Test: pooled miR-30 sensor sort-seq; sequence = guide strand
Details: shRNA
Note: reference of the scale not given here.

For TTGTAGTCGATCTGGGTGGTGT, which sensor-assay potency score (higher = more potent) is on record?
The sensor-assay potency score (higher = more potent) was -0.246.

For TTGTACATGTTACTCCAGCGGC, which sensor-assay potency score (higher = more potent) is on record?
Its sensor-assay potency score (higher = more potent) is -0.677.

With TTCAAACATACAGACATCCAGG as the sequence, how does the sensor-assay potency score (higher = more potent) read?
The sensor-assay potency score (higher = more potent) was -0.00393.

Which sensor-assay potency score (higher = more potent) does the source give for TTTCCATAGTAGTAGTTGGTGA here?
The sensor-assay potency score (higher = more potent) was -0.818.

Target: OLIG1
Test: as above
Details: shRNA

For TTGGTTTTCGTTTTTAAGCAAG, which sensor-assay potency score (higher = more potent) is on record?
Its sensor-assay potency score (higher = more potent) is -1.05.

With TAACGTCTGTAACAAATCGAAA as the sequence, how does the sensor-assay potency score (higher = more potent) read?
The sensor-assay potency score (higher = more potent) was -1.41.

Which sensor-assay potency score (higher = more potent) does the source give for TTAACGTCTGTAACAAATCGAA here?
Its sensor-assay potency score (higher = more potent) is -0.686.

For TTACCTATTTTAGTAAATCGGG, which sensor-assay potency score (higher = more potent) is on record?
Its sensor-assay potency score (higher = more potent) is -0.775.

Which sensor-assay potency score (higher = more potent) does the source give for TTTAAGAGCGAAAACTCTCTGC here?
Its sensor-assay potency score (higher = more potent) is -0.0663.

For TTGTTGATTCTGTACACCGTCA, which sensor-assay potency score (higher = more potent) is on record?
Its sensor-assay potency score (higher = more potent) is -0.445.

How did the sensor-assay potency score (higher = more potent) turn out when TCGGCTACTACCAACAACCAAA was run?
Its sensor-assay potency score (higher = more potent) is -1.38.

TACCTATTTTAGTAAATCGGGA was tested. Which sensor-assay potency score (higher = more potent) did it give?
The sensor-assay potency score (higher = more potent) was -0.985.

Which sensor-assay potency score (higher = more potent) does the source give for TAGTAAATCGGGAACACTGGAT here?
The sensor-assay potency score (higher = more potent) was -0.186.

How did the sensor-assay potency score (higher = more potent) turn out when TTGCTTTCTAAGAAACCCCCAG was run?
The sensor-assay potency score (higher = more potent) was -0.585.

For TATGTAGCTCTTCAACTGCAAG, which sensor-assay potency score (higher = more potent) is on record?
Its sensor-assay potency score (higher = more potent) is -1.7.

For TACAGCTCTCCAAACAGCTGGT, which sensor-assay potency score (higher = more potent) is on record?
Its sensor-assay potency score (higher = more potent) is -0.013.

Target: OMD
Test: as above
Details: shRNA

With TTGGTCATAGTCTTCATCCCAC as the sequence, how does the sensor-assay potency score (higher = more potent) read?
Its sensor-assay potency score (higher = more potent) is -0.0587.

TTTGAGTAAGTTCTAATCCTAT was tested. Which sensor-assay potency score (higher = more potent) did it give?
The sensor-assay potency score (higher = more potent) was -0.412.

Which sensor-assay potency score (higher = more potent) does the source give for TATTTCATTATTTTGTAGGTAT here?
The sensor-assay potency score (higher = more potent) was 0.614.

With TTAAATTCAATTCTGATCTTAT as the sequence, how does the sensor-assay potency score (higher = more potent) read?
The sensor-assay potency score (higher = more potent) was -0.256.

How did the sensor-assay potency score (higher = more potent) turn out when TTTGTCGAAGTATTTTTCGGGT was run?
The sensor-assay potency score (higher = more potent) was -0.262.

TTTGTTGTGTCCAACACTGAGT was tested. Which sensor-assay potency score (higher = more potent) did it give?
Its sensor-assay potency score (higher = more potent) is -0.557.

How did the sensor-assay potency score (higher = more potent) turn out when TTAGTTGTATTGTTTGACCATT was run?
The sensor-assay potency score (higher = more potent) was -0.906.

For TTGTGTGACATTCTTAGAGTAT, which sensor-assay potency score (higher = more potent) is on record?
Its sensor-assay potency score (higher = more potent) is -0.365.

For TATAGGTTTTGTGAAGTCGTAA, which sensor-assay potency score (higher = more potent) is on record?
The sensor-assay potency score (higher = more potent) was -0.621.

With TTCATTGTAACCAAGAAGGAGT as the sequence, how does the sensor-assay potency score (higher = more potent) read?
Its sensor-assay potency score (higher = more potent) is -0.273.

For TAGTGCTTCGTTGTTCACCATA, which sensor-assay potency score (higher = more potent) is on record?
Its sensor-assay potency score (higher = more potent) is -1.2.

Which sensor-assay potency score (higher = more potent) does the source give for TTGTAGTAGATTTGGAAGCTTA here?
Its sensor-assay potency score (higher = more potent) is -0.257.

Target: OPRK1
Test: as above
Details: shRNA

For TTGCTGTCTTCATCTTTGTGTA, which sensor-assay potency score (higher = more potent) is on record?
The sensor-assay potency score (higher = more potent) was -0.644.

How did the sensor-assay potency score (higher = more potent) turn out when TATCTTGCACAGCACATCCCCA was run?
Its sensor-assay potency score (higher = more potent) is -0.82.

Which sensor-assay potency score (higher = more potent) does the source give for TTGGTTGCTGTCTTCATCTTTG here?
The sensor-assay potency score (higher = more potent) was -0.766.

Which sensor-assay potency score (higher = more potent) does the source give for ATCACGAACATGACCAGCGAGT here?
The sensor-assay potency score (higher = more potent) was -1.24.

With TTTCGGACTCTGCTAGTGCTCT as the sequence, how does the sensor-assay potency score (higher = more potent) read?
Its sensor-assay potency score (higher = more potent) is -0.953.

For AATAGCTGGAGAGAGCAGCTGT, which sensor-assay potency score (higher = more potent) is on record?
The sensor-assay potency score (higher = more potent) was 0.381.

Which sensor-assay potency score (higher = more potent) does the source give for TATCGGATGATCACGAACATGA here?
The sensor-assay potency score (higher = more potent) was -0.746.

How did the sensor-assay potency score (higher = more potent) turn out when ATGACATCGACGTCTTCCCTGA was run?
The sensor-assay potency score (higher = more potent) was -0.669.

Which sensor-assay potency score (higher = more potent) does the source give for TTACTATCTTGCACAGCACATC here?
Its sensor-assay potency score (higher = more potent) is -1.6.

TTGTAGTAACTAAAGCATCTGC was tested. Which sensor-assay potency score (higher = more potent) did it give?
The sensor-assay potency score (higher = more potent) was -0.405.

TTCATGAAGAGGTCCCACCAGG was tested. Which sensor-assay potency score (higher = more potent) did it give?
The sensor-assay potency score (higher = more potent) was -0.714.

With TAGCTGGAGAGAGCAGCTGTGC as the sequence, how does the sensor-assay potency score (higher = more potent) read?
Its sensor-assay potency score (higher = more potent) is -1.45.
